# Only some compounds are listed: those with a hit (about 4.9% of all), similar ones and a draw of the others.
# PP5 inh: blocks human protein phosphatase 5 activity; P53041; purified PP5c, OMFP substrate fluorescence; inhibition, % at 6.7 µM; 320,000 compounds, 0.18% hits;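 active = inhibition above the campaign's mean inhibition across all tested compounds plus 3 SD, cut at about 9.5% in these data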
# PP1 counter: PP1-alpha (human) inhibition in PP5 counter-screen; P62136; inhibition, % at 6.7 µM; purified PP1alpha, OMFP fluorescence; 320,000 compounds, 0.9% hits; AID 2235;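 active = inhibition above the mean inhibition of all tested compounds plus 3 SD, computed separately for each screening campaign, cut at about 15% in these data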
# Calb FLC: affects C. albicans growth with fluconazole | C. albicans CaCi-2 (fluconazole-resistant clinical isolate) + fluconazole, Alamar Blue growth, 48 h | growth inhibition, % (no concentration beside the values) | 300,000 compounds, 0.57% hits;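 active = growth inhibition above about 58% in most replicates, limit read from the data, passing the limit was not always enough; inconclusive = exactly half the replicates above a set limit; inactive = most replicates below a set limit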;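 note: all wells also contain fluconazole at 8 µg/ml as a sub-toxic cotreatment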
# Mdm2 MdmX PPI: human Mdm2/MdmX binding inhibition. SaOS-2 split-luciferase Mdm2/MdmX complementation, luminescence. inhibition, % at 8 µM. 330,000 compounds, 3% hits;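 active = inhibition of at least 50% at 8 µM in the primary screen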
# Target sequence (O15151 whole entry, looked up): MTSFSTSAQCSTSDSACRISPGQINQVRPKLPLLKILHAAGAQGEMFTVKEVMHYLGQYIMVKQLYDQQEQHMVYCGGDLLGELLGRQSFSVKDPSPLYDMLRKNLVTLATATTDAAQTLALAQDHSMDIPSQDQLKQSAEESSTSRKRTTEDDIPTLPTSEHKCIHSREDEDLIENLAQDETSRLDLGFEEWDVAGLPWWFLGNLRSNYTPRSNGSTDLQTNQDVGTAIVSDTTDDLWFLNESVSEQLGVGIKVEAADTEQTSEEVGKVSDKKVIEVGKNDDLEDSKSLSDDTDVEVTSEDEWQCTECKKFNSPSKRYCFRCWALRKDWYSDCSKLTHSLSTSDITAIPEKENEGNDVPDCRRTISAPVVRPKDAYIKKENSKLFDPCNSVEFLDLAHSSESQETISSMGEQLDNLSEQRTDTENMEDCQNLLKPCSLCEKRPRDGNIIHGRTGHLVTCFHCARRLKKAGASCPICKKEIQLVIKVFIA
# Target sequence (Q00987 whole entry, looked up): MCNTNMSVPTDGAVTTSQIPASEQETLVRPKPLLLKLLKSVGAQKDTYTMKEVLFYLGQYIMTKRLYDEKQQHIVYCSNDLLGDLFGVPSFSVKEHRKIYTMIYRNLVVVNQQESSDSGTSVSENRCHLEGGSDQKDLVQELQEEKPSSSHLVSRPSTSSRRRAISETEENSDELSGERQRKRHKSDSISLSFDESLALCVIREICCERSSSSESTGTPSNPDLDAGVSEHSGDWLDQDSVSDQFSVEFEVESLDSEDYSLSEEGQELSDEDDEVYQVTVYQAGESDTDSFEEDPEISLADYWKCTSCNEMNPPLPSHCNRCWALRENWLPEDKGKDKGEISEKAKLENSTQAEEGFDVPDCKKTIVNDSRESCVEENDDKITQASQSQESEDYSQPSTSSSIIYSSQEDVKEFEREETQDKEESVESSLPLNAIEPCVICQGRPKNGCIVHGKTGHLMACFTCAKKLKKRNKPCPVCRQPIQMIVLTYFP
# Beta cell apopt: blocks beta cell apoptosis; INS-1E cytokine-induced death, ATP luminescence, 48 h; percent of positive-control rescue, neutral wells zero; protection from apoptosis, % (test concentration not listed); 300,000 compounds, 0.8% hits;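 active = Every replicate reaches about 75%, or at least half do and their mean reaches it too, limit read from the data; inconclusive = At least half of replicates reach the limit but their mean does not; inactive = Under half of replicates reach the limit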;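 note: higher means more ATP so stronger rescue from cytokine killing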
# CSC inhib: blocks cancer stem cells | cancer stem cell-like cells viability, luminescence | inhibition, % at 7.5 µM | 300,000 compounds, 1.1% hits; in the data active = inhibition above about 75%; inconclusive = no clear call, values can overlap the other calls; tested in HMLE shEcad cells
# Mdm2-MdmX conf: human Mdm2/MdmX binding inhibition, confirmed; 10,000 compounds, 55% hits; shares compounds with Mdm2 MdmX PPI; luminescent assay; AID 489028; inhibition, % at 8 µM; in the data active = inhibition above about 40%
# Full FLuc ctr: inhibits full-length luciferase, flagging false Mdm2/MdmX hits. SaOS-2 full-length luciferase counterscreen, luminescence. shares compounds with Mdm2 MdmX PPI. AID 504607. 6,200 compounds, 77% hits. inhibition, % at 8 µM;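 active = mean inhibition at 8 µM reaching about 37%, which flags the compound as non-specific, limit read from the data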;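 note: p53-null SaOS-2 cells with luciferase driven by a doxycycline-inducible promoter; compound on cells about two nights before reading with doxycycline added after day one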
# A number is an active result; 0 = inactive; ? = inconclusive; - = no result given.
SMILES,PP5 inh,PP1 counter,Calb FLC,Mdm2 MdmX PPI,Beta cell apopt,CSC inhib,Mdm2-MdmX conf,others
COc1ccc(-c2ccc3oc(-c4ccc(OC)cc4)c(C#CCO)c3c2)cc1,0,0,0,88,0,0,73,Full FLuc ctr=0
COC(=O)c1ccc(N2C(=O)Nc3ccccc3N2O)cc1,0,0,0,0,0,0,-,
COC(=O)CCCC(=O)N1CCCC(N(C)CCc2ccccc2)C1 (stereo not drawn),0,0,0,0,-,0,-,
COc1ccc(CNC(=O)c2c(N)n(CCCN3CCOCC3)c3nc4ccccc4nc23)cc1,0,0,0,56,0,83,0,
Fc1ccc2nc(C(F)(F)F)cc(N3CCOCC3)c2c1,-,-,0,-,0,0,-,
O=C(CCCN1C(=O)/C(=C\c2ccccc2)SC1=S)Nc1ccc(O)cc1C(=O)O,0,0,0,0,0,0,-,
COC(=O)c1ccc(NC(=O)CN2CCN(S(=O)(=O)c3ccc(Br)cc3)CC2)cc1,0,0,0,0,0,0,-,
Cc1ccc(S(=O)(=O)N2CCCCC2)cc1C(=O)N(C)CC(=O)Nc1ccc(Cl)c(C(F)(F)F)c1,0,0,0,55,0,0,68,Full FLuc ctr=49
CCCc1nc(SCC(=O)N2c3ccccc3CC2C)c2c(C)c(C)sc2n1 (stereo not drawn),0,0,0,66,0,0,0,
COc1cc(C(C(=O)NC2CCCC2)N(C(=O)Cc2cccs2)C2CC2)cc(OC)c1OC (stereo not drawn),0,0,?,0,0,0,-,
Cc1c(C#N)c(NC(=O)CCl)n(Cc2cccs2)c1C,0,0,0,94,0,0,76,Full FLuc ctr=38
CCCCn1c(-c2ccccc2C)nc2cc3[nH]c(=O)c(C(C)C)nc3cc21,0,0,0,0,0,0,-,
CCN1CCN(CCCNC(=O)c2ccc3c(c2)NC(=O)/C(=C\c2cccc(C)c2)S3)CC1,0,0,0,97,0,121,61,Full FLuc ctr=63
O=C(COc1ccc(Cl)cc1Cl)N1CCCN(C(=O)COc2ccc(Cl)cc2Cl)CC1,0,0,93,59,0,0,0,
O=C(/C=C/Nc1ccccc1Br)c1ccccn1,0,0,0,75,0,0,76,Full FLuc ctr=0
Cc1ccc(C(=O)C2=C(O)C(=O)N(c3ncccn3)C2c2ccc(Cl)cc2)o1 (stereo not drawn),0,0,0,0,0,0,-,
Cc1ccc(-c2csc3ncnc(SCC(=O)O)c23)cc1,0,0,0,0,0,0,-,
O=C(NNC(=O)c1ccc2ccccc2n1)c1ccc(O)cc1,0,0,-,0,-,-,-,
Cc1ccc(Nc2nc(N)nc(CSc3ncccn3)n2)cc1,0,0,0,0,0,0,-,
O=S(=O)(CC(CN1CCCC1)N1CCCC1)c1ccc2ccccc2c1 (stereo not drawn),0,0,0,74.7,0,0,85.2,Full FLuc ctr=55.6
COc1ccc(NC(=O)c2c(N)no[n+]2[O-])c(OC)c1,0,0,0,0,0,0,-,
Cc1cc([N+](=O)[O-])ccc1-c1ccc(/C=N/NC(=O)c2ccc(Br)o2)o1,0,0,0,95,0,88,0,
O=C(COc1ccccc1)Nc1nnc(-c2ccc(F)cc2)o1,0,0,0,0,0,0,-,
CN(C)CCn1c(=O)n(Cc2ccccc2)c(=O)c2c3c(sc21)CCCCC3,0,0,0,0,0,0,-,
O=C(CN1C(=O)NC2(CCc3ccccc32)C1=O)Nc1cc(C(F)(F)F)ccc1N1CCOCC1 (stereo not drawn),0,0,0,0,0,0,-,
COc1ccc(C(=O)c2no[n+]([O-])c2C(=O)c2ccc(OC)cc2)cc1,0,0,0,62,0,0,0,
CC(=O)N/C(=N\OCc1ccccc1Cl)c1nonc1NC(C)=O,0,0,0,0,0,0,-,
COc1cccc(/C=C/C(=O)Nc2ccc(C(=O)Nc3cccc(S(N)(=O)=O)c3)cc2)c1OC,0,0,0,71,0,0,0,
CCOC(=O)c1c(C)oc2ccc(O)c(CN(C)C)c12,0,0,0,0,0,0,-,

# Compound activity deposited in PubChem by several laboratories.
